“And” between values parts separate entries of the source, which are not always exact repeats. Identical values can stand only once. Records with an inconclusive call do not appear. The source made the active and inactive calls. Unless noted, the call rests on the fitted dose curve.
Assays:
[1] = Nuclear factor erythroid 2-related factor 2/antioxidant responsive element (Nrf2/ARE) small molecule agonists: qHTS cell viability counter screen in human keratinocytes (AID 1919968; active means well fitted curve in the direction sought with a large enough effect in the repeat runs; an effect the other way counts as inactive or inconclusive; further: nearly all actives have a fitted effect of over 55% in size; further: potency means the concentration at half of the fitted maximal effect)
How it was run: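 KeratinoSens HaCaT cells, 1,500/well, preincubated 5 h, then exposed to compounds in DMSO for 23 h at 37 C/5% CO2. Viability read as CellTiter-Fluor fluorescence after 1 h, in the same wells as the ARE-luciferase read.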

[2] = Nuclear factor erythroid 2-related factor 2/antioxidant responsive element (Nrf2/ARE) small molecule agonists: luciferase reporter gene qHTS assay in human keratinocytes (AID 1919969); further: nearly all actives have a fitted effect of over 35% in size; further: potency means the concentration at half of the fitted maximal effect
[3] = biological target: Gonadotropin-releasing hormone receptor (Homo sapiens) (UniProt P30968); test: Human gonadotropin-releasing hormone receptor (GnRHR) small molecule agonists, calcium flux assay in GnRHR-HEK293 cells (AID 1920063); further: nearly all actives have a fitted effect of over 35% in size
How it was run: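 HEK293 cells stably expressing human GnRHR were dye-loaded for 1 h at 37 C. Compound was added in agonist mode and fluorescence (Ex/Em 480/540) recorded kinetically for 3 min. Fifteen concentrations, triplicates.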

[4] = biological target: KiSS-1 receptor (Homo sapiens) (UniProt Q969F8); test: Human kisspeptin (KISS1R) small molecule agonists, calcium flux assay in KISS1R-HEK293 cells (AID 1920064; active means well fitted curve in the direction sought with a large enough effect in the repeat runs; an effect the other way counts as inactive or inconclusive)
How it was run: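 HEK293 cells stably expressing human KISS1R were loaded with calcium dye for 1 h at 37 C, then given compound; fluorescence (Ex/Em 480/540) was read kinetically for 3 min. Fifteen concentrations, triplicate.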

[5] = G protein-coupled receptor (GPCR) small molecule agonists, calcium flux assay: HEK293 wild type cell line counter screen (AID 1920065)
How it was run: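 Wild-type HEK293 cells plated 18 h, loaded with calcium dye 1 h at 37 C, then compounds added in agonist mode (ATP as positive control). Kinetic fluorescence Ex/Em 480/540 recorded 3 min at 1 sec intervals; 15 concentrations, triplicate.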

[6] = p53 small molecule agonists, cell-based qHTS assay with human liver microsomes (AID 1963577)
How it was run: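 Cells carrying a p53-responsive bla reporter were rested 5 h (37 C, 5% CO2) before compound transfer. Human liver microsomes plus NADPH, 0.5 mg/mL final apiece, supplied metabolism during the 16 h 37 C exposure.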

[7] = p53 small molecule agonists, cell-based qHTS assay with rat liver microsomes (AID 1963578)
How it was run: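 Fluorescence from a beta-lactamase reporter under a p53 response element was measured after cells had been incubated 16 h at 37 C with test compound and rat liver microsomes plus NADPH (0.5 mg/mL final each).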

[8] = p53 small molecule agonists, cell-based qHTS assay with human liver microsomes: qHTS cell viability counter screen (AID 1963579); further: nearly all actives have a fitted effect of over 45% in size; further: potency means the concentration at half of the fitted maximal effect
How it was run: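 Seed p53RE-bla cells at 4,000 per well; incubate 5 h at 37 C; add compound, human liver microsomes and NADPH; incubate 16 h at 37 C; add CellTiter-Glo; after 30 min at room temperature, read luminescence.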

[9] = p53 small molecule agonists, cell-based qHTS assay with rat liver microsomes: qHTS cell viability counter screen (AID 1963580); further: nearly all actives have a fitted effect of over 45% in size
How it was run: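 In HCT-116 cells carrying a p53 response element-bla reporter, compounds were metabolically activated in situ by rat liver microsomes with NADPH over 16 h. Cell ATP content then served as the cytotoxicity measure.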

[10] = p53 small molecule agonists, cell-based qHTS assay: qHTS cell viability counter screen (AID 1963581); further: nearly all actives have a fitted effect of over 45% in size; further: potency means the concentration at half of the fitted maximal effect
How it was run: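 p53RE-bla HCT-116 cells, compounds added 5 h after plating and incubated 16 h at 37 C. Cytotoxicity measured in the same wells as intracellular ATP by CellTiter-Glo luminescence after 30 min at room temperature.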

[11] = p53 small molecule agonists, cell-based qHTS assay (AID 1963582; active means well fitted activation curve with a large enough effect in the signal ratio in the repeat runs, not every such curve was filed as active; the % refers to the signal ratio)
How it was run: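 p53RE-bla reporter cells, compounds added in DMSO after 5 h plating, incubated 16 h at 37 C. Beta-lactamase read via 2 h room-temperature LiveBLAzer B/G FRET substrate, fluorescence intensity.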

[12] = cAMP Responsive Elements (CRE) small molecule agonists, cell-based qHTS assay (AID 1963590)
How it was run: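 CRE-bla HEK 293T cells, 2,000/well in DMEM with 10% dialyzed FBS and 25 mM HEPES, pre-incubated 18 h at 37 C, then exposed to compound 3 h at 37 C. Beta-lactamase reporter read with LiveBLAzer B/G FRET substrate after 2 h at room temperature.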

[13] = cAMP Responsive Elements (CRE) small molecule antagonists, cell-based qHTS assay (AID 1963591; active means well fitted inhibition curve with a large enough effect in the signal ratio in the repeat runs, not every such curve was filed as active; the % refers to the signal ratio; further: potency means the concentration at half of the fitted maximal effect)
How it was run: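 CRE-bla HEK293T cells plated 18 h, then given compound plus NKH477 at 0.25 uM final for 3 h at 37C. Beta-lactamase reporter read with LiveBLAzer B/G FRET substrate after 2 h at room temperature.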

[14] = biological target: Beta-2 adrenergic receptor (Homo sapiens) (UniProt P07550); test: Adrenergic beta2 receptor (ADRB2) small molecule antagonists, cell-based qHTS assay (AID 1963592); further: series mostly up to about 92 µM; nearly all actives have a fitted effect of over 50% in size
How it was run: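 Cells (CHO, stable ADRB2 overexpression) incubated 18-20hr at 37C; compounds added from DMSO; agonist mix (1nM isoproterenol, 100uM IBMX, 25uM Ro-20-1724) added; 0.5hr RT; d2-cAMP and anti-cAMP-cryptate added; 1hr RT; 665/615 nm read.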

[15] = biological target: D(2) dopamine receptor (Homo sapiens) (UniProt P14416); test: Dopamine D2 receptor (DRD2) small molecule agonists, cell-based qHTS assay (AID 1963594); further: nearly all actives have a fitted effect of over 35% in size
How it was run: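 HEK293 cells stably expressing DRD2 were cultured 24 h at 37 C, then given Ro20-1724 (0.1 mM final) and compounds for 10 min at room temperature. NKH477 (200nM) was then added for 30 min. cAMP was read by HTRF.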

[16] = biological target: D(2) dopamine receptor (Homo sapiens) (UniProt P14416); test: Dopamine D2 receptor (DRD2) small molecule antagonists, cell-based qHTS assay (AID 1963595; active means well fitted inhibition curve with a large enough effect in the signal ratio in the repeat runs, with a control signal flat; the % refers to the signal ratio)
How it was run: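 Readout: HTRF cAMP, cAMP-d2 competing with cellular cAMP for anti-cAMP cryptate, read after 1 h. Cells: DRD2-HEK293. Conditions: 0.1 mM Ro20-1724, 12 nM quinpirole, 200 nM NKH477, 30 min RT.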

[17] = biological target: Beta-2 adrenergic receptor (Homo sapiens) (UniProt P07550); test: Adrenergic beta2 receptor (ADRB2) small molecule agonists, cell-based qHTS assay (AID 1963593);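 further: CHO cells stably overexpressing human ADRB2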
How it was run: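 CHO cells stably over-expressing ADRB2 were plated overnight at 37C, then dosed with compounds plus a stimulation mix containing 100uM IBMX and 25uM Ro-20-1724 for 0.5hr at room temperature. cAMP was measured by HTRF competition, 1hr.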

[18] = biological target: 5-hydroxytryptamine receptor 2A (Homo sapiens) (UniProt P28223); test: 5-hydroxytryptamine receptor 2A (HTR2A) small molecule antagonists, cell-based qHTS assay (AID 1963586); further: nearly all actives have a fitted effect of over 45% in size
How it was run: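 Antagonist-mode intracellular calcium assay: DOI (4 nM) added after 5 min compound pre-incubation at room temperature to dye-loaded HTR2A-CHO cells. Fluorescence followed for 3 min, sampled every second.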

[19] = biological target: 5-hydroxytryptamine receptor 2A (Homo sapiens) (UniProt P28223); test: 5-hydroxytryptamine receptor 2A (HTR2A) small molecule agonists, cell-based qHTS assay (AID 1963587); further: nearly all actives have a fitted effect of over 30% in size
How it was run: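 HTR2A-CHO cells, plated 18 h at 37 C/5% CO2, dye-loaded 1 h at 37 C; compounds in DMSO added by pin tool (agonist mode). Intracellular calcium flux read as kinetic fluorescence on FDSS over 2 min at 1 s intervals.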

[20] = biological target: Muscarinic acetylcholine receptor M1 (Homo sapiens) (UniProt P11229); test: Cholinergic receptor muscarinic 1 (CHRM1) small molecule agonists, cell-based qHTS assay (AID 1963589); further: nearly all actives have a fitted effect of over 35% in size
How it was run: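 CHO cells stably expressing human CHRM1 were loaded with calcium dye for 1 h at 37 C, then compound was added in agonist mode. Intracellular calcium fluorescence was followed kinetically at 1 s intervals. Fifteen concentrations were tested in three independent runs.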
On the % scale 0 is the no-effect control and ±100 the full control effect.

Sequence of Beta-2 adrenergic receptor (Homo sapiens) (P07550 whole entry, looked up): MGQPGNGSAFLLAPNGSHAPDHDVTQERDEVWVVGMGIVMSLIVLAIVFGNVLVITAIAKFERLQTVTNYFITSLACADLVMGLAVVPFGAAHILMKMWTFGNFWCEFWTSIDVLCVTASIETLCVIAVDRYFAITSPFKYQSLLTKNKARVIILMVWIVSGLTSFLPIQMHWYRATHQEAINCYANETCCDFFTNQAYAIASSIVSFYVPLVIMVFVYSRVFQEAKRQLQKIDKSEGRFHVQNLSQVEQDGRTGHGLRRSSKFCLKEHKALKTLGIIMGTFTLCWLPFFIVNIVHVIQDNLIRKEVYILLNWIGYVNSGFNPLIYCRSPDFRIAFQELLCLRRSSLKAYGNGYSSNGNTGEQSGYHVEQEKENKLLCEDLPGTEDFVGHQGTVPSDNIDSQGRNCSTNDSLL
Sequence of D(2) dopamine receptor (Homo sapiens) (P14416 whole entry, looked up): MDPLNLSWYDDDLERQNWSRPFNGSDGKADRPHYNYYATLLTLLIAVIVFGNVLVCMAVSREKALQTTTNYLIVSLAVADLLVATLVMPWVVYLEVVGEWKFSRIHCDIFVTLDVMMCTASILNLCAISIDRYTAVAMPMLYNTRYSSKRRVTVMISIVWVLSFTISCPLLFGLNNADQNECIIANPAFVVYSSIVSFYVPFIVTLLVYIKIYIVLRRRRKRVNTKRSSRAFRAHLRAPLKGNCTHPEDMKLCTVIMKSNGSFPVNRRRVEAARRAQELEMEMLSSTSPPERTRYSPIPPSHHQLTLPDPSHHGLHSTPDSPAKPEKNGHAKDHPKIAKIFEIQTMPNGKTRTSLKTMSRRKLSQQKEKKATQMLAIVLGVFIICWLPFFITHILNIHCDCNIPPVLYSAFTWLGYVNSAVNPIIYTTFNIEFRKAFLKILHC
Sequence of 5-hydroxytryptamine receptor 2A (Homo sapiens) (P28223 whole entry, looked up): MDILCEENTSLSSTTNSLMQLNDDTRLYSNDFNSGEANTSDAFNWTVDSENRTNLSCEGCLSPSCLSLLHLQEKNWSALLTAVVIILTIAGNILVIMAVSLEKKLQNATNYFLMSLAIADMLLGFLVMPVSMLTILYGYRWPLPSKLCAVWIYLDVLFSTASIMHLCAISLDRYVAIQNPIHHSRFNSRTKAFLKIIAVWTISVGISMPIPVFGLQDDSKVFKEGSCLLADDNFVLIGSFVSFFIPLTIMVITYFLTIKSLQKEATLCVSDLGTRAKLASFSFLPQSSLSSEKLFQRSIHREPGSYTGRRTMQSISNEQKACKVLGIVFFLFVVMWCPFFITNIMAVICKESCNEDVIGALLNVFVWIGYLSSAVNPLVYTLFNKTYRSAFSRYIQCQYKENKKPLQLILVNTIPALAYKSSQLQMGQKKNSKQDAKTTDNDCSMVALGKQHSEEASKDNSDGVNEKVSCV
Sequence of Gonadotropin-releasing hormone receptor (Homo sapiens) (P30968 whole entry, looked up): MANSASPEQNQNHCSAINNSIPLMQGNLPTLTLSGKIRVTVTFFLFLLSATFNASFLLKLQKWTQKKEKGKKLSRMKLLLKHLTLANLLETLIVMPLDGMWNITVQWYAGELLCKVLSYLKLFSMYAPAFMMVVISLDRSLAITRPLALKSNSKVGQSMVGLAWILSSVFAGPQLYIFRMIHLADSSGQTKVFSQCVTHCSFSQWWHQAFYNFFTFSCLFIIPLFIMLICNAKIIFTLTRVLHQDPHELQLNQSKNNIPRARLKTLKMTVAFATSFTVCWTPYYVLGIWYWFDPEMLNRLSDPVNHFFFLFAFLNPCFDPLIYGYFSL
Sequence of KiSS-1 receptor (Homo sapiens) (Q969F8 whole entry, looked up): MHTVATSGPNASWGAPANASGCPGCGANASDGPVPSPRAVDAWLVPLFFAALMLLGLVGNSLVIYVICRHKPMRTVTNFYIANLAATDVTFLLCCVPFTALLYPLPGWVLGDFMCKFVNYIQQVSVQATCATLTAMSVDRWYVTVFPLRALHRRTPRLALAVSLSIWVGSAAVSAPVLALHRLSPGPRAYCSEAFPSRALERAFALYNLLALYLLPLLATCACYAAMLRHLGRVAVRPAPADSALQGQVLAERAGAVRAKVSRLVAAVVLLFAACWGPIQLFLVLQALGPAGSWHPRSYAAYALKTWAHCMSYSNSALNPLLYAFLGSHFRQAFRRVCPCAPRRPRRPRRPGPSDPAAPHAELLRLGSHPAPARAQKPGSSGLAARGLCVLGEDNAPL
Sequence of Muscarinic acetylcholine receptor M1 (Homo sapiens) (P11229 whole entry, looked up): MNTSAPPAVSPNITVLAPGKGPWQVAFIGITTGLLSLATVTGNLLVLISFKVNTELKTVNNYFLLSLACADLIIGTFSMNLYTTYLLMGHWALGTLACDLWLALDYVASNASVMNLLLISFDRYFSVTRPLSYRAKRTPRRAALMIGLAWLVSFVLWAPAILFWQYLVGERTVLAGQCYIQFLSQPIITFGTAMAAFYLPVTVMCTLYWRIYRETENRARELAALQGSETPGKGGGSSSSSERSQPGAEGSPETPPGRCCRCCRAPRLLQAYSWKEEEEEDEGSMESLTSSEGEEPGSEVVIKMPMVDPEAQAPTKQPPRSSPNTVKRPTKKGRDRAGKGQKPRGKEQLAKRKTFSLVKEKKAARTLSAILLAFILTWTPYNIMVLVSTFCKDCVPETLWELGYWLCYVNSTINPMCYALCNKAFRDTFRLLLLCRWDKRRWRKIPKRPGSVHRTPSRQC

Cn1c(=O)c2[nH]cnc2n(C)c1=O
inactive: Potency [1] | Potency [2] | Potency [3] | Potency [4] | Potency [5] | Potency [6] | Potency [7] | Potency [8] | Potency [9] | Potency [10] | Potency [11] | Potency [12] | Potency [13] | Potency [14] | Potency [15] | Potency [16]

CC(=O)Nc1nnc(S(N)(=O)=O)s1
inactive: Potency [1] | Potency [2] | Potency [3] | Potency [4] | Potency [5] | Potency [6] | Potency [7] | Potency [8] | Potency [9] | Potency [10] | Potency [11] | Potency [12] | Potency [13] | Potency [14] | Potency [17] | Potency [15]

CC1(C)[C@@H](O[C@H]2O[C@H](C(=O)O)[C@@H](O)[C@H](O)[C@H]2O[C@@H]2O[C@H](C(=O)O)[C@@H](O)[C@H](O)[C@H]2O)CC[C@]2(C)[C@H]3C(=O)C=C4[C@@H]5C[C@@](C)(C(=O)O)CC[C@]5(C)CC[C@@]4(C)[C@]3(C)CC[C@@H]12
inactive: Potency [1] | Potency [2] | Potency [3] | Potency [4] | Potency [5] | Potency [6] | Potency [7] | Potency [8] | Potency [9] | Potency [10] | Potency [11] | Potency [12] | Potency [13] | Potency [14] | Potency [15] | Potency [16]

NNC(=O)c1ccncc1
inactive: Potency [1] | Potency [2] | Potency [3] | Potency [4] | Potency [5] | Potency [6] | Potency [7] | Potency [8] | Potency [9] | Potency [10] | Potency [11] | Potency [12] | Potency [13] | Potency [14] | Potency [17] | Potency [16]

CCCCCCCCCCCCc1ccccc1O
inactive: Potency [2] | Potency [3] | Potency [4] | Potency [5] | Potency [6] | Potency [7] | Potency [9] | Potency [18] | Potency [19] | Potency [20] | Potency [14] | Potency [15] | Potency [16]
active: Potency [1] 21.4 µM and 24.3 µM | Potency [8] 18 µM and 20.4 µM | Potency [10] 14.3 µM and 18.2 µM

CCCCNC(=O)NS(=O)(=O)c1ccc(N)cc1
inactive: Potency [1] | Potency [2] | Potency [3] | Potency [4] | Potency [5] | Potency [6] | Potency [7] | Potency [8] | Potency [9] | Potency [11] | Potency [18] | Potency [19] | Potency [20] | Potency [12] | Potency [13] | Potency [14] | Potency [15] | Potency [16]

CS(=O)(=O)c1ccc([C@@H](O)[C@@H](CO)NC(=O)C(Cl)Cl)cc1
inactive: Potency [1] | Potency [2] | Potency [3] | Potency [4] | Potency [5] | Potency [6] | Potency [7] | Potency [8] | Potency [9] | Potency [10] | Potency [12] | Potency [13] | Potency [14] | Potency [16]

Nc1ncn([C@@H]2O[C@H](CO)[C@@H](O)[C@H]2O)c(=O)n1
active: Potency [2] 30.6 µM and 7.5 µM | Potency [13] 40.3 µM
inactive: Potency [1] | Potency [3] | Potency [4] | Potency [5] | Potency [6] | Potency [7] | Potency [8] | Potency [9] | Potency [10] | Potency [12] | Potency [14] | Potency [15] | Potency [16]

C[Si]1(C)O[Si](C)(C)O[Si](C)(C)O[Si](C)(C)O1
inactive: Potency [1] | Potency [2] | Potency [3] | Potency [4] | Potency [5] | Potency [6] | Potency [7] | Potency [8] | Potency [9] | Potency [10] | Potency [18] | Potency [19] | Potency [12] | Potency [13] | Potency [14] | Potency [17] | Potency [15] | Potency [16]

CC(=O)Oc1ccccc1C(=O)O
inactive: Potency [1] | Potency [2] | Potency [3] | Potency [4] | Potency [5] | Potency [6] | Potency [7] | Potency [8] | Potency [9] | Potency [10] | Potency [11] | Potency [13] | Potency [14] | Potency [17] | Potency [15] | Potency [16]

C=CCc1ccc(OC)c(OC)c1
inactive: Potency [1] | Potency [2] | Potency [3] | Potency [4] | Potency [5] | Potency [6] | Potency [7] | Potency [8] | Potency [9] | Potency [11] | Potency [18] | Potency [19] | Potency [20] | Potency [12] | Potency [13] | Potency [14] | Potency [15] | Potency [16]

NS(=O)(=O)c1cc2c(cc1Cl)NC=NS2(=O)=O
inactive: Potency [1] | Potency [2] | Potency [3] | Potency [4] | Potency [5] | Potency [6] | Potency [7] | Potency [8] | Potency [9] | Potency [10] | Potency [18] | Potency [19] | Potency [20] | Potency [12] | Potency [13] | Potency [14] | Potency [15] | Potency [16]

O=C1CCC(N2C(=O)c3ccccc3C2=O)C(=O)N1 (stereo not given)
inactive: Potency [1] | Potency [2] | Potency [3] | Potency [4] | Potency [5] | Potency [6] | Potency [7] | Potency [8] | Potency [9] | Potency [10] | Potency [11] | Potency [12] | Potency [14] | Potency [15] | Potency [16]

CCC[C@H](N[C@@H](C)C(=O)N1[C@H](C(=O)O)C[C@@H]2CCCC[C@@H]21)C(=O)OCC
inactive: Potency [1] | Potency [2] | Potency [3] | Potency [4] | Potency [5] | Potency [6] | Potency [7] | activity change, negative = cytotoxicity [8] -3.18% [at 13.5 µM] | Potency [9] | Potency [10] | Potency [18] | Potency [20] | Potency [12] | Potency [13] | Potency [14] | Potency [17] | Potency [15] | Potency [16]

Source: PubChem BioAssay (Tox21)
